Each structure is given as a SMILES string. Inconclusive results are not listed. Active and inactive are the calls of the source. Unless noted, calls follow the shape of the dose curve; as a rule, active = well fitted curve in the direction sought with a large enough effect; inconclusive = small, poorly fitted or top-dose-only effect, or another doubt; inactive = no such curve, though single readings can be large; an effect the other way counts as inactive or inconclusive.

Assay [1] can be described thus: Cytometric Cell-Based qHTS for Inhibitors of the mTORC1 Signaling Pathway in MEF (Tsc2-/-, p53-/-) Cells (AID 2660).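 Also: Tsc2 and p53 null MEFs carrying empty vector with compound for 24 h; percent of cells above a phospho-rpS6 to PI ratio cutoff in each well; series mostly up to about 38 µM.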 An outline of the steps:
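Cells are plated, treated with compound for 24 hrs at 37 degree Celsius, then fixed, blocked and immunostained for phospho-rpS6 Ser235/236. Propidium iodide counterstain follows. Per-well % positive cells is derived from the PI-normalized phospho-S6 signal.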

Assay [2] is described as follows: High Content Imaging Cell-Based qHTS for Inhibitors of the mTORC1 Signaling Pathway in MEF (Tsc2-/-, p53-/-) Cells (AID 2666).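 Also: percent of cells scored positive for phospho-rpS6 Ser235/236 immunostaining by imaging.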 An outline of the steps:
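MEF Tsc2-/- p53-/- (empty vector), DMEM/10% FBS; cpd 24 h 37 °C; PFA fix, Alexa-488 p-rpS6 S235/236 Ab, Hoechst; imaged; rapamycin-defined inhibition; % positive cells/well.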
(In qHTS, concentration-response curves come from the screen itself.)

Assay [3] is described as follows: High Content Imaging Cell-Based qHTS for Inhibitors of the mTORC1 Signaling Pathway in MEF Cells (AID 2667). Also: potency is read from the fitted curve at half-maximal effect. In short, it runs like this:
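Read-out is the share of phospho-rpS6-positive cells per well, from Hoechst-normalized Alexa-488 Ser235/236 staining imaged on IN Cell. Cells: WT Tsc2-expressing Tsc2-/-, p53-/- MEFs exposed to compound for 24 hrs.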

The nature of assay [4]: Cytometry Cell-Based qHTS for Inhibitors of the mTORC1 Signaling Pathway in MEF cells (AID 2668). Also: potency is read from the fitted curve at half-maximal effect. In short, it runs like this:
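Tsc2-/-, p53-/- MEFs re-expressing WT Tsc2; cpd 24 hrs, 37 degree Celsius; PFA fix, Alexa-488 p-rpS6 (Ser235/236) Ab 2 hrs RT, PI counterstain; Acumen 488nm scan; p-S6/PI ratio → % positive cells; PI count = viability.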

Assay [5] deals with Ubiquitin carboxyl-terminal hydrolase 2 (Homo sapiens) (UniProt O75604). Description: qHTS Validation Assay for Inhibitors of Ubiquitin-specific Protease USP2a Using CHOP2 as the Reporter (AID 463106). An outline of the steps: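 Fluorescence read-out at Ex 485nm/Em 531nm after 60min RT, following addition of 25nM Ub-CHOP2 plus 25nM reporter substrate to USP2 core (10nM) pretreated 30min with compound. Data normalized to NEM full inhibition; concentration-response curves fitted.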

For assay [6], the target named is DNA polymerase III PolC-type (Bacillus subtilis (strain 168)) (UniProt P13267). Description: qHTS Validation Assay for the Inhibitors of DNA Replication in Gram-Positive Bacteria (AID 485295).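 Also: reconstituted holoenzyme with PolC plus beta clamp SSB and primase; PicoGreen fluorescence of double-stranded DNA made on primed circular M13 template; series mostly up to about 57 µM.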 In short, it runs like this:
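First, compound is mixed with the reconstituted replication complex and held at room temperature. Next, circular single-stranded M13Gori with nucleotides starts synthesis. Finally, PicoGreen in EDTA halts the reaction and stains double-stranded product for fluorescence reading.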

The target of assay [7] is Tumor susceptibility gene 101 protein (Homo sapiens) (UniProt Q99816). Description: qHTS Validation Assay for Iinhibitors of HIV-1 Budding by Blocking the Interaction of PTAP/TSG101 (AID 485342; calls by dose curve). In short, it runs like this: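 Binding of a FITC-tagged PTAP-motif peptide (50 nM) to the Tsg101 binding domain (10 uM) is monitored by fluorescence polarization. Compounds are pin-delivered before peptide addition, and incubation runs 20 min at room temperature.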

Assay [8] addresses Beta-2 adrenergic receptor (Homo sapiens) (UniProt P07550). As to the kind of experiment: qHTS validation assay of beta-arrestin-biased ligands of beta2-adrenergic receptor (AID 485366). In short, it runs like this: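 Compound series up to 46 microM applied to beta2-AR/beta-arrestin Tango cells, 18 hr, 37 degrees C, 5% CO2. Read-out: tTA-driven luciferase luminescence, converted to %Activity; concentration-response curves assigned curve classes.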

Assay [9] can be described thus: Quantitative high throughput screen for delayed death inhibitors of the malarial parasite plastid, 96 hour incubation (AID 488745). Also: nearly all actives have a fitted effect of over 70% in size. Also: potency is read from the fitted curve at half-maximal effect. An outline of the steps: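 Luciferase-expressing P. falciparum, infected RBCs 2% Hct/0.1% parasitemia (final); 96 h cpd exposure, 37 C, 5% CO2; RPMI 1640 + 0.5% Albumax, bicarbonate, gentamycin. Readout: luminescence loss = growth inhibition.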

The nature of assay [10]: Quantitative high throughput screen for delayed death inhibitors of the malarial parasite plastid, 48 hour incubation (AID 488752). Also: nearly all actives have a fitted effect of over 65% in size. Also: potency is read from the fitted curve at half-maximal effect. In short, it runs like this: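 Luciferase-expressing P. falciparum in RBCs, 2% Hct, 0.1% parasitemia final; RPMI 1640 + 0.5% Albumax; 48 h, 37 C, 5% CO2; luminescence readout, signal drop = growth inhibition.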
Assay [11] deals with Thioredoxin reductase 1, cytoplasmic (Rattus norvegicus) (UniProt O89049). As to the kind of experiment: qHTS Assay for Substrates of Mammalian Selenoprotein Thioredoxin Reductase 1 (TrxR1) (AID 488772).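 Also: series mostly up to about 57 µM; a drop in NADPH fluorescence below the no-compound background marks a TrxR1 substrate.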 An outline of the steps: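 In this dual-purpose format, potential substrates are identified from the first fluorescence read after selenite addition, not from the 8-minute delta. Rat enzyme is preincubated with NADPH and then with compound at ~22 deg C.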

The target is the same in assay [12]. Description: qHTS Assay for Inhibitors of Mammalian Selenoprotein Thioredoxin Reductase 1 (TrxR1) (AID 488773).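 Also: drop in NADPH fluorescence over an 8 min run after selenite addition; series mostly up to about 57 µM; nearly all actives have a fitted effect of over 40% in size.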 The settings on record: Potency: inhibition. In short, it runs like this:
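Inhibition is scored from the loss of NADPH fluorescence between first and last reads of an 8-min kinetic run. Selenite (400 uM) was the substrate, added after 15 min compound preincubation at room temperature.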

A short description of assay [13]: qHTS Validation Assay to Find Inhibitors of Chronic Active B-Cell Receptor Signaling (AID 485345; active = well fitted curve in the direction sought with a large enough effect in the main read-out, with a control signal flat, not every such curve was filed as active). An outline of the steps: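 TMD8 ABC-DLBCL cells stably carrying doxycycline-inducible IkappaBalpha–green luciferase fusion plus unfused red luciferase; compounds 46 uM to 3 nM, 4 h at 37C with doxycycline. Corrected green/red luminescence ratio normalized to 10 uM MG-132 and basal cell wells; curves fitted.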

Assay [14] deals with ATP-dependent 6-phosphofructokinase (Trypanosoma brucei brucei) (UniProt O15648). As to the kind of experiment: qHTS Validation Assay to Find Inhibitors of T. brucei phosphofructokinase (AID 485368). In short, it runs like this:
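qHTS format, up to 57 uM. PFK 1.25 nM; F6P 0.5 mM; ATP 0.1 mM; 5 mM MgCl2, 0.01% Tween20, 0.1% BSA; 0.1 M TEA pH 8.0; 45 min RT; ADP-Glo readout; no-enzyme control = full inhibition.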

Assay [15] addresses Flap endonuclease 1 (Homo sapiens) (UniProt P39748). Description: qHTS Validation Assay for the Inhibitors of Human Flap endonuclease 1 (FEN1) (AID 488816). An outline of the steps: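 Enzyme reagent 10 nM; cpds pinned; 15 min RT preinc.; substrate 50 nM final; reads t=0 and 15 min; no-enzyme buffer wells as neg. control; normalized data, 4-parameter Hill fit.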
Assay [16] concerns the target M-phase phosphoprotein 8 (Homo sapiens) (UniProt Q99549). As to the kind of experiment: qHTS Validation Assay for Inhibitors for MPP8 Chromodomain Interactions with Methylated Histone Tails (AID 488949).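 Also: 50 nM MPP8 with 50 nM peptide preformed then compounds added for 30 min; AlphaScreen signal from MPP8 chromodomain bound to biotinylated H3K9me3 peptide; top concentration of the series differs between compounds; nearly all actives have a fitted effect of over 55% in size.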 An outline of the steps:
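50 nM MPP8 + 50 nM b-H3K9me3 peptide, PBS pH 7.4/0.01% Tween-20, 30 min RT; + cpd 30 min RT; + AlphaScreen donor/Ni-chelate acceptor beads 10 ug/mL final, 30 min dark; luminescence read.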

Assay [17] addresses Chromobox protein homolog 1 (Homo sapiens) (UniProt P83916). Description: qHTS Validation Assay for Inhibitors of HP1-beta Chromodomain Interactions with Methylated Histone Tails (AID 488953).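 Also: loss of AlphaScreen luminescence from HP1-beta binding biotinylated H3K9me3 peptide; series mostly up to about 110 µM; nearly all actives have a fitted effect of over 50% in size.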 In short, it runs like this:
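AlphaScreen proximity readout: streptavidin donor and Ni-chelate acceptor beads, 10 ug/mL final, 30 min dark, RT. Complex of 50 nM HP1-beta and 50 nM b-H3(1-18)K9me3 formed 30 min, then compound-treated 30 min; PBS pH 7.4/0.01% Tween-20.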

Chromobox protein homolog 1 (Homo sapiens), sequence (P83916 whole entry, looked up): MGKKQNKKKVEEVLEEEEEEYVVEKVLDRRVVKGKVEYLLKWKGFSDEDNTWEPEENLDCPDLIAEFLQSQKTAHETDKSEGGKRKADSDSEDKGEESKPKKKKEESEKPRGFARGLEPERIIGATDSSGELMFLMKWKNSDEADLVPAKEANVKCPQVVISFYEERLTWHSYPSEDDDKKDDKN
Tumor susceptibility gene 101 protein (Homo sapiens), sequence (Q99816 whole entry, looked up, the tested form may be a part): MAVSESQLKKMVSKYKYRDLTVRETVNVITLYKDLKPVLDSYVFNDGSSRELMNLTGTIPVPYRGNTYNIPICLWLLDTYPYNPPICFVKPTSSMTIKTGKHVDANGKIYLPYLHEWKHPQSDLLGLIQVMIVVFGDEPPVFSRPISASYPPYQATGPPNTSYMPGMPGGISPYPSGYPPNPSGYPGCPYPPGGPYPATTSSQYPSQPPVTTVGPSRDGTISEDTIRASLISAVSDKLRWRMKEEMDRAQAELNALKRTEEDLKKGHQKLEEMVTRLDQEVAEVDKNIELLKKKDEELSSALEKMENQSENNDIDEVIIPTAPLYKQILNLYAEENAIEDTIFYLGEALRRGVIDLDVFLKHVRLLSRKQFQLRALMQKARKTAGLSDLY
M-phase phosphoprotein 8 (Homo sapiens), sequence (Q99549 whole entry, looked up): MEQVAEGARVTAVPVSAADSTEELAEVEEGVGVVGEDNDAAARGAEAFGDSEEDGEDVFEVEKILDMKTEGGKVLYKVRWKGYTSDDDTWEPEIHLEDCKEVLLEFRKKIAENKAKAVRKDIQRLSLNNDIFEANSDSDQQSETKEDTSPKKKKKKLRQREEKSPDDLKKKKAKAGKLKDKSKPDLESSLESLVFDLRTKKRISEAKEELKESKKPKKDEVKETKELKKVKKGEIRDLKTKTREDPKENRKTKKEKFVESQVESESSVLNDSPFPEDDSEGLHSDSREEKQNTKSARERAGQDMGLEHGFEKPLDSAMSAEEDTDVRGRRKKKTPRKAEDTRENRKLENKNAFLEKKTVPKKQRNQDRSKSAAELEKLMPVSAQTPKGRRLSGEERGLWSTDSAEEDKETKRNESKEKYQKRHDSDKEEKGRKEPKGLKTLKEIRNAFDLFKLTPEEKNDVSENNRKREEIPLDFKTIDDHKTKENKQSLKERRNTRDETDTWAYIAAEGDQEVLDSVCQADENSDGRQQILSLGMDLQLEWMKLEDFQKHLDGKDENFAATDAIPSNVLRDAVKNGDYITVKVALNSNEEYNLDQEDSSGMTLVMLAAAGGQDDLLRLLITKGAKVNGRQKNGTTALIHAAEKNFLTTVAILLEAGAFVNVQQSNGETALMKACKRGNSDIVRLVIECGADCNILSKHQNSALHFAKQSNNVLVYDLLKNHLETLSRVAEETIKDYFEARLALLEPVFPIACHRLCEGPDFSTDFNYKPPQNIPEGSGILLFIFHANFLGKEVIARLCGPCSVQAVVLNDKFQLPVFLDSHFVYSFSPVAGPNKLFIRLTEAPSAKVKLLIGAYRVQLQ
Ubiquitin carboxyl-terminal hydrolase 2 (Homo sapiens), sequence (O75604 whole entry, looked up): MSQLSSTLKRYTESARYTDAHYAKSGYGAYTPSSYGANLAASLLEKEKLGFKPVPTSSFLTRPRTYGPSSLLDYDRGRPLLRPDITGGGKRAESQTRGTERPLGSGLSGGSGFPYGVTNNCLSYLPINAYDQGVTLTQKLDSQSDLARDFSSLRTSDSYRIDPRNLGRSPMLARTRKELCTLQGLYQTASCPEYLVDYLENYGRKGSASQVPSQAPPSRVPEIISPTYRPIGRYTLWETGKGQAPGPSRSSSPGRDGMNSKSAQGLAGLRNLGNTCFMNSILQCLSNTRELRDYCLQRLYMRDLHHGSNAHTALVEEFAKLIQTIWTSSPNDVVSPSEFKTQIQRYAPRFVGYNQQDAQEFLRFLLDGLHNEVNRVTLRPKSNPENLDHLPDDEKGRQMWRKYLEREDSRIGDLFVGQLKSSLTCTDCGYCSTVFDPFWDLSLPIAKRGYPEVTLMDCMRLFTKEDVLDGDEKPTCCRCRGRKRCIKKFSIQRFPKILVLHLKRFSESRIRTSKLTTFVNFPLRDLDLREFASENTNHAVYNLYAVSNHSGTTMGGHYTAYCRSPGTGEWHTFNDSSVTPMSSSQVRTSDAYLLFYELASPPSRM
DNA polymerase III PolC-type (Bacillus subtilis (strain 168)), sequence (P13267 whole entry, looked up): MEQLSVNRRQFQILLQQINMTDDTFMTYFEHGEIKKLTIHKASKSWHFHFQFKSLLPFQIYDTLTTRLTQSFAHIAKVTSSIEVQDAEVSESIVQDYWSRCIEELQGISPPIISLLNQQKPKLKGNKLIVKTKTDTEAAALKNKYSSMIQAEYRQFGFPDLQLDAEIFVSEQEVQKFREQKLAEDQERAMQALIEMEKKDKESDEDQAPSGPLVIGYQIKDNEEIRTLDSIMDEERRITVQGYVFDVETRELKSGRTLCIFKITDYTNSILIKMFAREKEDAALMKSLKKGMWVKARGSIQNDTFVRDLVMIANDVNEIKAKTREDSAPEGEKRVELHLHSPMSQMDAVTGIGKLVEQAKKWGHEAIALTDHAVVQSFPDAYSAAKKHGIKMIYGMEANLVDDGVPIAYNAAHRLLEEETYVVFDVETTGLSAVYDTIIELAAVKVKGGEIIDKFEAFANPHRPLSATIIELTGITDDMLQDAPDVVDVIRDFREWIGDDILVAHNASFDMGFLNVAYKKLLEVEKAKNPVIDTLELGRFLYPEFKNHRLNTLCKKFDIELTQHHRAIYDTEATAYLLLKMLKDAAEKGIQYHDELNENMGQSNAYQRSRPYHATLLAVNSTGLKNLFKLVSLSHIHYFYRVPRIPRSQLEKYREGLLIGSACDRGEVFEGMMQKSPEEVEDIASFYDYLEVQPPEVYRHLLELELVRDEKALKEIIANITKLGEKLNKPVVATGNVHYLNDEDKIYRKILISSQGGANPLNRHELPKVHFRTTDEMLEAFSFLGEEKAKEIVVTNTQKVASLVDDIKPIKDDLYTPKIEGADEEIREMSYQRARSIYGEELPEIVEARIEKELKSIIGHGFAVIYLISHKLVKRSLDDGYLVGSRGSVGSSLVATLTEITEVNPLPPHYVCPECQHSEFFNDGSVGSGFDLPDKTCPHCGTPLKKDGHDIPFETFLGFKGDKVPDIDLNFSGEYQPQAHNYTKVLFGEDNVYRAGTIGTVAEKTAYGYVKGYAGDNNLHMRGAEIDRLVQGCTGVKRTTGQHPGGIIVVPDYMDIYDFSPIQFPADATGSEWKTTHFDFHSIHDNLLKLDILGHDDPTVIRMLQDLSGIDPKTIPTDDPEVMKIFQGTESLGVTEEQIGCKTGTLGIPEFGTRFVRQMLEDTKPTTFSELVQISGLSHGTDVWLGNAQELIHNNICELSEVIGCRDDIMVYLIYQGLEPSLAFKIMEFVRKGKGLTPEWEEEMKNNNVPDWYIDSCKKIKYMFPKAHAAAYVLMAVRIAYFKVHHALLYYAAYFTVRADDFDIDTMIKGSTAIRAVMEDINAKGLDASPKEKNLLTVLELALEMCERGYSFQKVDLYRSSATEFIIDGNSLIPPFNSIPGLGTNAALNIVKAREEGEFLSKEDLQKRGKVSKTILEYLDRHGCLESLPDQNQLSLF
Flap endonuclease 1 (Homo sapiens), sequence (P39748 whole entry, looked up): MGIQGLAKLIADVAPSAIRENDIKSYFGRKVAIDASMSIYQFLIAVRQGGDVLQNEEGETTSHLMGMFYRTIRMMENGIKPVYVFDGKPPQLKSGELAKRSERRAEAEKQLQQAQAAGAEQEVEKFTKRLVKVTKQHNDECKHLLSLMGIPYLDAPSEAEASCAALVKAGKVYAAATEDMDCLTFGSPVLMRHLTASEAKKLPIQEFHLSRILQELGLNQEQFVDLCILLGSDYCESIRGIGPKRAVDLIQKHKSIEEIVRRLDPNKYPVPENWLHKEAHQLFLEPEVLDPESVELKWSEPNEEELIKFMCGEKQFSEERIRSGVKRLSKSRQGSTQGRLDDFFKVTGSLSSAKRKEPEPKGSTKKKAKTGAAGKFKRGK
Thioredoxin reductase 1, cytoplasmic (Rattus norvegicus), sequence (O89049 whole entry, looked up): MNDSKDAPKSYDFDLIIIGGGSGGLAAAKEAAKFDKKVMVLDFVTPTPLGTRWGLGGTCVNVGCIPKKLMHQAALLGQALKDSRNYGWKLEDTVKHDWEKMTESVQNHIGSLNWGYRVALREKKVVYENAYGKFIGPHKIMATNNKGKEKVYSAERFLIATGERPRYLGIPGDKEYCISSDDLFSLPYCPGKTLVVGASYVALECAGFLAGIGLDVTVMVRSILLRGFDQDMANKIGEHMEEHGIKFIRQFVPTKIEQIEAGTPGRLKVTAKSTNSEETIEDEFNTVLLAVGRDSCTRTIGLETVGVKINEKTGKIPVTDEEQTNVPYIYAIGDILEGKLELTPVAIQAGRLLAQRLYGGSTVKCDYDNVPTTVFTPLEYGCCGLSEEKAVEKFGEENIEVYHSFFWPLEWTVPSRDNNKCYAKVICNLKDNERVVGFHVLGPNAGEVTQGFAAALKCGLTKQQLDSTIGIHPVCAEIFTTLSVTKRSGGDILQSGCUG
Beta-2 adrenergic receptor (Homo sapiens), sequence (P07550 whole entry, looked up): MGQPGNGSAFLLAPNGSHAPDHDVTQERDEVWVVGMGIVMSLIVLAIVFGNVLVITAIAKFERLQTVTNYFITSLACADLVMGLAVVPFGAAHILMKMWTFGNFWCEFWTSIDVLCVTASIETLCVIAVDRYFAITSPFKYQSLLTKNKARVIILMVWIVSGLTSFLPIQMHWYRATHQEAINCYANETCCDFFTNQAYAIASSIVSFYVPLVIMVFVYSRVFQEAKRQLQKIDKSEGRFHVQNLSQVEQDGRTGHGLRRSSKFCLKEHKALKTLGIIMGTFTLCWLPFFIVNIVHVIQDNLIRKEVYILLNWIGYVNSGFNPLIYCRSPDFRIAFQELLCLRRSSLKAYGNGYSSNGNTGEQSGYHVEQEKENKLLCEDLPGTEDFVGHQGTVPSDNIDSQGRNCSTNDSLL

Regarding `Brc1c(Br)c(Br)c2n[nH]nc2c1Br`, the compound was called inactive in assay [1], in assay [7] and in [8]. In addition, the Potency entry in [2], in assay [3], in assay [4], in assay [5], in assay [6] and in assay [9] was “inactive” in each case. For the same compound, the Potency result in assay [10], in [11] and in [12] was “inactive” each time.
Turning to `CC(N)C(=O)OC(C)(C)Cc1ccc(Cl)cc1` (centres undefined), the outcome in [1], in [7], in assay [13] and in assay [8] was inactive. Further, the Potency entry in assay [2], in [3], in assay [4], in [5], in assay [6] and in assay [11] was “inactive” in each case. Besides, in [12], the Potency result is “inactive”.
With `C#CCN1C(C)=C(C(=O)OC)C(c2cccc([N+](=O)[O-])c2)C(C(=O)OCC)=C1C` (centres undefined), the result in assay [1], in [7] and in [8] was inactive. For the same compound, the Potency entry in [2], in assay [3], in assay [4], in assay [5], in [6] and in [14] was “inactive” each time. In addition, the Potency entry in [15] and in assay [16] was “inactive” in each case. The Potency in [9] was 8.28 µM (active); in assay [10], 11.7 µM (active).
`CCCCC#Cc1nc(NC)c2ncn([C@@H]3O[C@H](CO)[C@@H](O)[C@H]3O)c2n1`: the outcome in assay [1], in [7] and in assay [8] was inactive. Further, the Potency entry in assay [2], in [3], in assay [4], in [5], in [6] and in assay [11] was “inactive” throughout. Moreover, the Potency entry in assay [12], in assay [15], in assay [16] and in [17] was “inactive” throughout.
As to `Nc1nc(Cl)nc2c1ncn2[C@@H]1O[C@H](COP(=O)(O)OP(=O)(O)OP(=O)(O)O)[C@@H](O)[C@H]1O`, the compound was called inactive in assay [1], in [7] and in assay [8]. The Potency result in assay [2], in assay [3], in assay [4], in [5], in [6] and in [11] was “inactive” each time. Moreover, the Potency entry in assay [12], in assay [15], in assay [16] and in assay [17] was “inactive” each time.
As to `Cc1nc2sccn2c(=O)c1CCN1CCC(=C(c2ccccc2)c2ccc(F)cc2)CC1`, the result in assay [1], in assay [7], in [13] and in [8] was inactive. Besides, the Potency result in [2], in assay [3], in assay [4], in assay [5], in assay [6] and in [11] was “inactive” throughout. Besides, the Potency entry in [12], in [15] and in assay [16] was “inactive” each time.
For `Nc1nc(Cl)nc2c1ncn2[C@@H]1O[C@H](CO)[C@@H](O)[C@H]1O`, the compound was classed as inactive in [1], in assay [7] and in assay [8]. Besides, the Potency entry in assay [2], in assay [3], in assay [4], in [5], in [6] and in assay [14] was “inactive” in each case. The Potency result in assay [11], in [15], in assay [16] and in assay [17] was “inactive” in each case.
For `c1cnc2c(c1)ccc1cccnc12`, the compound was called inactive in [1], in [7], in assay [13] and in assay [8]. Moreover, the Potency result in assay [2], in [5], in assay [6], in assay [11], in assay [12] and in assay [15] was “inactive” each time. Further, the Potency entry in assay [16] and in assay [17] was “inactive” throughout. The Potency was 0.0465 µM (active) in [3], 4.65 µM (active) in assay [4], 1.85 µM (active) in assay [9] and 2.94 µM (active) in assay [10].

For the origin of these results see PubChem BioAssay (NCATS).
